# ChEMBL document CHEMBL1961873, “Compounds: GSK PKIS; Assays: Nanosyn kinase panel” (2012)
# Assays:
# [1] = molecular target: T1, Serine/threonine-protein kinase D2 (Homo sapiens) (UniProt Q9BZL6); conditions: at 1 µM;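 also: mean value of PRKD2 inhibition, from the GSK PKIS screening panel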
# T1 sequence (whole entry): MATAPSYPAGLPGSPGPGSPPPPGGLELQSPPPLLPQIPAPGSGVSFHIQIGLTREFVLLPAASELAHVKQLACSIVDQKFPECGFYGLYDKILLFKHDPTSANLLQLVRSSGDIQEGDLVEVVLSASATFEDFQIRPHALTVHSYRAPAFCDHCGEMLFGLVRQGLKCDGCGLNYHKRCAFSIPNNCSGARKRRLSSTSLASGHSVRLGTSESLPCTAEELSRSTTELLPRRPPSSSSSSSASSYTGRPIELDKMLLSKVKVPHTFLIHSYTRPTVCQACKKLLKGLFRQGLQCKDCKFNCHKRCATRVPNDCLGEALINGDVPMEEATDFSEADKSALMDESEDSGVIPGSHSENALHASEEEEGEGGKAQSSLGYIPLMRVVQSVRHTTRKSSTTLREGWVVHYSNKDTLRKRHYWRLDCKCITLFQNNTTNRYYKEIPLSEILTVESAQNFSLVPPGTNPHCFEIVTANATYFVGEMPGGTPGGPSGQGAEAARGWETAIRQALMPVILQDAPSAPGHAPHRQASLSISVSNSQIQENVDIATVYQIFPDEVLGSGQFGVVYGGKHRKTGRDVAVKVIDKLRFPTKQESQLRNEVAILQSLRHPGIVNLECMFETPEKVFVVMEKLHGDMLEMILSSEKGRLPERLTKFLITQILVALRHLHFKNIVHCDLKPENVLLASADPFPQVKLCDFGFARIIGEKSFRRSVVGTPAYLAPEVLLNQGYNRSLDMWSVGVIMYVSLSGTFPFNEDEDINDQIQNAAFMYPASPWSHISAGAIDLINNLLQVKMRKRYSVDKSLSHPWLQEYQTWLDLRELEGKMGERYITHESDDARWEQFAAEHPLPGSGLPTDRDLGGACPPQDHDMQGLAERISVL
# [2] = molecular target: T2, Serine/threonine-protein kinase D3 (Homo sapiens) (UniProt O94806); conditions: at 0.1 µM
# T2 sequence (whole entry): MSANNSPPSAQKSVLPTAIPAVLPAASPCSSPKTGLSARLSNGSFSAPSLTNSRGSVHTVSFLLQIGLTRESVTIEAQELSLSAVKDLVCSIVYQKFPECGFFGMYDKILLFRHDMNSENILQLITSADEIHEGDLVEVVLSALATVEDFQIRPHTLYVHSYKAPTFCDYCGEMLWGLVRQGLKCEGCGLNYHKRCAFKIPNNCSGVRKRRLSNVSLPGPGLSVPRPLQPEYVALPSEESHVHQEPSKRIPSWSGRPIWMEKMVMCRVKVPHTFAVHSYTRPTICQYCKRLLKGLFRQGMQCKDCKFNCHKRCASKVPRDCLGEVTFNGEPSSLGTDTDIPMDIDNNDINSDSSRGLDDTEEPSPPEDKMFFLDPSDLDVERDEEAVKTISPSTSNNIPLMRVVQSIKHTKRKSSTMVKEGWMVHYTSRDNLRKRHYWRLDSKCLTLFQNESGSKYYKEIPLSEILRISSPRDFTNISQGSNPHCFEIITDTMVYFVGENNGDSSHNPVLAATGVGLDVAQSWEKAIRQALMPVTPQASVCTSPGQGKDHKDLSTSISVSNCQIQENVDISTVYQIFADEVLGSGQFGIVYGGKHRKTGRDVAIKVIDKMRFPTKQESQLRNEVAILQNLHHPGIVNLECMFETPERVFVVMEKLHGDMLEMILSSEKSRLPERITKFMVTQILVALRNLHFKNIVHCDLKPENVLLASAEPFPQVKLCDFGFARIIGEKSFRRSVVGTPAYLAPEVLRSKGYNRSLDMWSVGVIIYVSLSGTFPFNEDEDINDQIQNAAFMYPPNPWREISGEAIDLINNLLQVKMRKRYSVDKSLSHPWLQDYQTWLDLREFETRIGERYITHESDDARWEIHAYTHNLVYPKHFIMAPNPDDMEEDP
# [3] = molecular target: T2, Serine/threonine-protein kinase D3 (Homo sapiens); conditions: at 1 µM
# [4] = molecular target: T3, cGMP-dependent protein kinase 1 (Homo sapiens) (UniProt Q13976); conditions: at 0.1 µM
# T3 sequence (whole entry): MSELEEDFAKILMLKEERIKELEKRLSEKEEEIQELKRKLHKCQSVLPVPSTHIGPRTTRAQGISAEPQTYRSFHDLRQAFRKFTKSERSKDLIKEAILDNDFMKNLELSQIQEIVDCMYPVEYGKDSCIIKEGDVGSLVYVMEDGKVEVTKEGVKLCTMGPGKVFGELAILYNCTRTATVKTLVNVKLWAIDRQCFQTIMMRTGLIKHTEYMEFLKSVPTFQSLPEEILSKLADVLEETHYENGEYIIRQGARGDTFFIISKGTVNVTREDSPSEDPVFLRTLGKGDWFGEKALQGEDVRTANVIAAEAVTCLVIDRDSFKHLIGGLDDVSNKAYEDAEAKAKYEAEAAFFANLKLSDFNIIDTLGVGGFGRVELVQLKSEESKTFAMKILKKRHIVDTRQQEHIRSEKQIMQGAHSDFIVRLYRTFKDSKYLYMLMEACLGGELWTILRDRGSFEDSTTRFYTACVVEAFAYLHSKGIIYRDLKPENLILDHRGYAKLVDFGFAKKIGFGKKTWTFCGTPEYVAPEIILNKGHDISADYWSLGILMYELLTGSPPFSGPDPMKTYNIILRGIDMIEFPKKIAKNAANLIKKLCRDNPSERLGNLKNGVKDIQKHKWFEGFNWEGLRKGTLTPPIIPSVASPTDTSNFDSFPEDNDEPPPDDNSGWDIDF
# [5] = molecular target: T3, cGMP-dependent protein kinase 1 (Homo sapiens); conditions: at 1 µM
# [6] = molecular target: T4, cGMP-dependent protein kinase 2 (Homo sapiens) (UniProt Q13237); conditions: at 0.1 µM
# T4 sequence (whole entry): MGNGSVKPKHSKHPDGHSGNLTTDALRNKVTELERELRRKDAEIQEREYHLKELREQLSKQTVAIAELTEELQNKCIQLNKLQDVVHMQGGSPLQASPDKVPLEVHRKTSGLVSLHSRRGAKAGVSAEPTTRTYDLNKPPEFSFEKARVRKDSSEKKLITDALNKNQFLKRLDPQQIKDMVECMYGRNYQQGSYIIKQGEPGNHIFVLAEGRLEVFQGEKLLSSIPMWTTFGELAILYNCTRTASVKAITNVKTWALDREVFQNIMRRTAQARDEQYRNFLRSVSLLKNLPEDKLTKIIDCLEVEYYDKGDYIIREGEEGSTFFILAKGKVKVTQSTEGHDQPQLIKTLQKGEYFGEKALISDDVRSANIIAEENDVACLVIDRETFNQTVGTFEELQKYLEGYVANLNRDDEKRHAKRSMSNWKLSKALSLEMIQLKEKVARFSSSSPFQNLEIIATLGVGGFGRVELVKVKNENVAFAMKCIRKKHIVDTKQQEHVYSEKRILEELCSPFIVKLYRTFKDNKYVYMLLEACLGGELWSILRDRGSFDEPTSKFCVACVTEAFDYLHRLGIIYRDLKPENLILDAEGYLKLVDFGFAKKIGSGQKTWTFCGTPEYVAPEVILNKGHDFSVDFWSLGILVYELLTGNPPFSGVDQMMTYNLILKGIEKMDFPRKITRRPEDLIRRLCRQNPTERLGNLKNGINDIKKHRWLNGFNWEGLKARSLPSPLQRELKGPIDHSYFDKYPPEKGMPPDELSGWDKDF
# [7] = molecular target: T4, cGMP-dependent protein kinase 2 (Homo sapiens); conditions: at 1 µM
# [8] = molecular target: T5, cAMP-dependent protein kinase catalytic subunit PRKX (Homo sapiens) (UniProt P51817); conditions: at 0.1 µM
# T5 sequence (whole entry): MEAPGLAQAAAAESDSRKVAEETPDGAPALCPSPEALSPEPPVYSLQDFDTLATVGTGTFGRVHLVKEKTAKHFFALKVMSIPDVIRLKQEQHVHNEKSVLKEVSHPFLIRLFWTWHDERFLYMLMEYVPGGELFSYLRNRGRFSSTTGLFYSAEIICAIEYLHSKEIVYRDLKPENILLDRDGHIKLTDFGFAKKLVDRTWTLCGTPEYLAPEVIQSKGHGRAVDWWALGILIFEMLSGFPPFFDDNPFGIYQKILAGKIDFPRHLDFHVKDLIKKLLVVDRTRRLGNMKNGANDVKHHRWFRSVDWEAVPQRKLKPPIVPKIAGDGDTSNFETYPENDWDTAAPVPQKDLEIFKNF
# [9] = molecular target: T5, cAMP-dependent protein kinase catalytic subunit PRKX (Homo sapiens); conditions: at 1 µM
# [10] = molecular target: Rho-associated protein kinase 1 (Homo sapiens) (UniProt Q13464); conditions: at 0.1 µM
# [11] = molecular target: Rho-associated protein kinase 1 (Homo sapiens) (UniProt Q13464); conditions: at 1 µM
# [12] = molecular target: Rho-associated protein kinase 2 (Homo sapiens) (UniProt O75116); conditions: at 0.1 µM
# [13] = molecular target: Rho-associated protein kinase 2 (Homo sapiens) (UniProt O75116); conditions: at 1 µM
# [14] = molecular target: Ribosomal protein S6 kinase alpha-1 (Homo sapiens) (UniProt Q15418); conditions: at 0.1 µM
# [15] = molecular target: Ribosomal protein S6 kinase alpha-1 (Homo sapiens) (UniProt Q15418); conditions: at 1 µM
# [16] = molecular target: Ribosomal protein S6 kinase alpha-3 (Homo sapiens) (UniProt P51812); conditions: at 0.1 µM
# [17] = molecular target: Ribosomal protein S6 kinase alpha-3 (Homo sapiens) (UniProt P51812); conditions: at 1 µM
# [18] = molecular target: Ribosomal protein S6 kinase alpha-2 (Homo sapiens) (UniProt Q15349); conditions: at 0.1 µM
# [19] = molecular target: Ribosomal protein S6 kinase alpha-2 (Homo sapiens) (UniProt Q15349); conditions: at 1 µM
# [20] = molecular target: Ribosomal protein S6 kinase alpha-6 (Homo sapiens) (UniProt Q9UK32); conditions: at 0.1 µM;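 also: reported value is the mean inhibition of RSK4, from the GSK PKIS kinase inhibitor screen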
# Sequence of Ribosomal protein S6 kinase alpha-6 (Homo sapiens) (Q9UK32 whole entry): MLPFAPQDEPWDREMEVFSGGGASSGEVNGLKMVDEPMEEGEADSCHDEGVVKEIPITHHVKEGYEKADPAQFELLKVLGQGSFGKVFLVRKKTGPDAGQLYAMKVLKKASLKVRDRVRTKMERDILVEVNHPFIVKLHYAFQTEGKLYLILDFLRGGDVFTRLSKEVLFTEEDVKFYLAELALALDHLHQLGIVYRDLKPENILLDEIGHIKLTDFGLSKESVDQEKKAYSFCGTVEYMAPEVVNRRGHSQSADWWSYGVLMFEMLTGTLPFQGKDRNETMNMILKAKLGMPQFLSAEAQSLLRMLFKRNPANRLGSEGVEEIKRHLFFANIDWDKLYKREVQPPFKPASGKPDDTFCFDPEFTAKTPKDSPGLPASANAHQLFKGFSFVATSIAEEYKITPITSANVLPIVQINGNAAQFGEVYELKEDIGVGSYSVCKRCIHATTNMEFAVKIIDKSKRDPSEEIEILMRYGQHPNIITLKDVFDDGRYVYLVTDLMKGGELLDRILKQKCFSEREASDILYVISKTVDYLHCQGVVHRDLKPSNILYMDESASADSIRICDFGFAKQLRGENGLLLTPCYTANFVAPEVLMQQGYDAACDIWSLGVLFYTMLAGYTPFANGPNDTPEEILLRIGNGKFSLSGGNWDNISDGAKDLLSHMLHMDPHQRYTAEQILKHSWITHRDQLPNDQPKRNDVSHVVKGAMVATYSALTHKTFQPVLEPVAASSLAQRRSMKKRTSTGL
# Sequence of Rho-associated protein kinase 1 (Homo sapiens) (Q13464 2-1354 limits assumed): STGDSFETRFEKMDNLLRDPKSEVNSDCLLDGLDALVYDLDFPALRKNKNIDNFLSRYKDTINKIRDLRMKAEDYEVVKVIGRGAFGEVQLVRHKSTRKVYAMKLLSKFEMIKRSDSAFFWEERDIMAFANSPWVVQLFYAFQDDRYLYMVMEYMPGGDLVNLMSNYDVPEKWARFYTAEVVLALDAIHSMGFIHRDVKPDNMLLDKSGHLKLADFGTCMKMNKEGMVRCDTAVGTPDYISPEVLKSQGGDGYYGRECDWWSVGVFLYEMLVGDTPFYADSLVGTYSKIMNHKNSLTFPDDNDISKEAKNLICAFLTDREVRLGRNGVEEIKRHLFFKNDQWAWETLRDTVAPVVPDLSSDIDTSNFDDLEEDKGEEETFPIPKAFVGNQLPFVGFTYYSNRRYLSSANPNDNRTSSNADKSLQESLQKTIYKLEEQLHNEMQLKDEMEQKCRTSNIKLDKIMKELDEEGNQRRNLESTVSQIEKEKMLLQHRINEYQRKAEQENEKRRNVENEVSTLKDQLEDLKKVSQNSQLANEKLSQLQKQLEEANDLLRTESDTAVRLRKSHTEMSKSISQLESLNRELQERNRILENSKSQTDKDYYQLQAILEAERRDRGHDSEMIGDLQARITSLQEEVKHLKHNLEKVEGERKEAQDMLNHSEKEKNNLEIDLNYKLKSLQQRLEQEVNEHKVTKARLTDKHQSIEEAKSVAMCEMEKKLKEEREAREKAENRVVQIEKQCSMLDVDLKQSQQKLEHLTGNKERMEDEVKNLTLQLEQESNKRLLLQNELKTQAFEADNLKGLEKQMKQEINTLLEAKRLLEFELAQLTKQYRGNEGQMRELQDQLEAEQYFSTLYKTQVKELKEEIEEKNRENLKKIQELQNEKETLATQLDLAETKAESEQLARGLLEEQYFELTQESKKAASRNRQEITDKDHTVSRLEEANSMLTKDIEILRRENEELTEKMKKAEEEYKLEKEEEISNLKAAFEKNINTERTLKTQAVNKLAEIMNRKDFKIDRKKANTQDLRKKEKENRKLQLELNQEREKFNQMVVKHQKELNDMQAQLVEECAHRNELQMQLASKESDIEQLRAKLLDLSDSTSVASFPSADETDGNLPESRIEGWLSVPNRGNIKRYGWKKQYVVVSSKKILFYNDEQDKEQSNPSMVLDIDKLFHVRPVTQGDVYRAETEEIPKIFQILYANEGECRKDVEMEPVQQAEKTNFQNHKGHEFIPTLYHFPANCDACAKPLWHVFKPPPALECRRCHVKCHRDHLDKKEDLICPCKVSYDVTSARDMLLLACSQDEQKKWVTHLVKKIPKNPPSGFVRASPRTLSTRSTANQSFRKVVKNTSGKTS
# Sequence of Ribosomal protein S6 kinase alpha-1 (Homo sapiens) (Q15418 whole entry): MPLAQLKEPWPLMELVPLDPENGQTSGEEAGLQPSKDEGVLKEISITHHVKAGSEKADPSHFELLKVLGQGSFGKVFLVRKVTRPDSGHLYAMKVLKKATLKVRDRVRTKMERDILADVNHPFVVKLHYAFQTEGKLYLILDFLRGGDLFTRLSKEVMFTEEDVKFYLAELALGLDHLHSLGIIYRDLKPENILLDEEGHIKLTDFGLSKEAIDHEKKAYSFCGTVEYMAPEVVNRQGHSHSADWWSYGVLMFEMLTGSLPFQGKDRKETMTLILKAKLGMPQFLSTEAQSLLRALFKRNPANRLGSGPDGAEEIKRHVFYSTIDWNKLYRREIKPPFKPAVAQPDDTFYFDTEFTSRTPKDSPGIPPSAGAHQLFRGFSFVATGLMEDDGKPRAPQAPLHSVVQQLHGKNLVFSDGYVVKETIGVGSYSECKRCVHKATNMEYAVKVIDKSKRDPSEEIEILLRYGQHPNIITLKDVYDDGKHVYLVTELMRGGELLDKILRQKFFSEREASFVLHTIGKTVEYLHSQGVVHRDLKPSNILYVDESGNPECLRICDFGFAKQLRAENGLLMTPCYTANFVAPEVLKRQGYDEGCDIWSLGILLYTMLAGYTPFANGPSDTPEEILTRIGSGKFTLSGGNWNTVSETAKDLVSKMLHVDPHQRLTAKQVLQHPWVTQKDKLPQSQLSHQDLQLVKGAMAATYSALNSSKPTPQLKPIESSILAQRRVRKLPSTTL
# Sequence of Ribosomal protein S6 kinase alpha-2 (Homo sapiens) (Q15349 whole entry): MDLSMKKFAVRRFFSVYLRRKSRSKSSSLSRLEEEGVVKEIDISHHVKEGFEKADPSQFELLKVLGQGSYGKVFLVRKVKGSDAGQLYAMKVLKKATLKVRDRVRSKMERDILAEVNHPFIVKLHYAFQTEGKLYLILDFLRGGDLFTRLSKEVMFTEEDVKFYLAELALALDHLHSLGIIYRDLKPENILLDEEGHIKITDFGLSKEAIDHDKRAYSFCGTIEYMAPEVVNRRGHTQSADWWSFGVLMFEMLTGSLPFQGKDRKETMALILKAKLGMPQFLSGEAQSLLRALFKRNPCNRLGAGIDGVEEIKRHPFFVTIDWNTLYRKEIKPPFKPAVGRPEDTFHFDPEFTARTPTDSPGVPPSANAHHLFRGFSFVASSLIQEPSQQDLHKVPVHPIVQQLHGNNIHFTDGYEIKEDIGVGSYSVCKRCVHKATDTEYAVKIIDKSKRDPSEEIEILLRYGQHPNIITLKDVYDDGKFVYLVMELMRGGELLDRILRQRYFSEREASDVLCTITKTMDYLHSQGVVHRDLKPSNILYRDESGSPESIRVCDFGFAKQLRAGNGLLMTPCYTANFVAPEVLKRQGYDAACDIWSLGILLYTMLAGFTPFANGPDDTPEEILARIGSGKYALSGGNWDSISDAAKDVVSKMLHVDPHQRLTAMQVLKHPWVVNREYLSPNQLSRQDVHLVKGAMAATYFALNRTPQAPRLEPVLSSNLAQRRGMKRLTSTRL
# Sequence of Ribosomal protein S6 kinase alpha-3 (Homo sapiens) (P51812 whole entry): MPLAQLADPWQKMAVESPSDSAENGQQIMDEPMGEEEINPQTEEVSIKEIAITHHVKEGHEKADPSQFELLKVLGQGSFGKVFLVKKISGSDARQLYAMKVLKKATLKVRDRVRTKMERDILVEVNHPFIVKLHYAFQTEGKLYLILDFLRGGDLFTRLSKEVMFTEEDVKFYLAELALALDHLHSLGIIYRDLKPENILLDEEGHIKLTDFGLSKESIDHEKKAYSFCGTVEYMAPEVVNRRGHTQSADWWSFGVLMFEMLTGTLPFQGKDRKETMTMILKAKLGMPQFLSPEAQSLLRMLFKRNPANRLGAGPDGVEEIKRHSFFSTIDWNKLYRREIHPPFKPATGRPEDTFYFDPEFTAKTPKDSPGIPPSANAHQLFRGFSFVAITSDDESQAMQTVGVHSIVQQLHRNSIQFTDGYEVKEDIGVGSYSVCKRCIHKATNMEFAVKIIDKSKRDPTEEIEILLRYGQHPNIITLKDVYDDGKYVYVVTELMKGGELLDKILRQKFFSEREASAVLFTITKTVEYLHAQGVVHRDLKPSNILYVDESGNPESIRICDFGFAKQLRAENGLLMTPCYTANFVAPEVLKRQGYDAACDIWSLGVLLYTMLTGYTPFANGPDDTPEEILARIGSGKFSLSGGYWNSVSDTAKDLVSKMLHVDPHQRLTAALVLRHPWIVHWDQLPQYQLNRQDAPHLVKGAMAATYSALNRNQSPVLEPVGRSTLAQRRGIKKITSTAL
SMILES,inhibition [1] [%],inhibition [2] [%],inhibition [3] [%],inhibition [4] [%],inhibition [5] [%],inhibition [6] [%],inhibition [7] [%],inhibition [8] [%],inhibition [9] [%],inhibition [10] [%],inhibition [11] [%],inhibition [12] [%],inhibition [13] [%],inhibition [14] [%],inhibition [15] [%],inhibition [16] [%],inhibition [17] [%],inhibition [18] [%],inhibition [19] [%],inhibition [20] [%]
CCS(=O)(=O)c1ccc(OC)c(Nc2ncc(-c3cccc(C(C)=O)c3)o2)c1,1,2.85,1.31,1.67,2.08,-0.65,2.63,1.59,3.12,0.01,2.14,1.98,6.73,2.43,5.75,1.27,3.54,0.6,3.67,1
CS(=O)(=O)Nc1ccc(-c2cc(-c3ccccc3)cc(C(N)=O)c2N)cc1,1.14,1.65,2.57,2.68,2.84,1.37,2.4,1.16,1.26,1.5,1.71,0.41,1.85,-1.14,0.41,-0.7,0.45,-1.55,0.47,-1.16
COc1cc(N2CCN(C(C)C)CC2)ccc1Nc1nc(Nc2cccc(F)c2C(=O)O)c2cc[nH]c2n1,4.66,4.61,4.8,1.6,5.7,1.77,3.84,1.23,2.86,0.41,2.22,2.05,5.77,4.06,16,2.18,11.6,0.99,5.21,2.17
CCS(=O)(=O)c1ccc(OC)c(Nc2ncc(-c3cccc(F)c3)o2)c1,3.8,4.67,4.73,4.88,8.02,3.78,6.47,3.37,2.6,2.49,2.95,3.63,3.95,2.84,6.08,1.12,13.6,4.07,5.22,2.2
CNC(=O)c1cncc(/C=C/c2ccccc2C)c1,3.79,3.31,4.34,4.05,5.68,2.97,5.05,3.99,6.15,1.2,1.27,4.29,8.78,2.39,4.99,2.14,3.84,0.87,2.74,0.45
Cc1c2ccc(N(C)c3ccnc(Nc4cccc(S(N)(=O)=O)c4)n3)cc2nn1C,0.98,2.69,2.71,3.15,5.31,2.54,4.29,2.29,1.21,1.12,1.97,2.24,2.37,2,3.33,1.97,3.86,3.56,5.15,2.42
CCCNc1cccc(-n2ncc3c(N/N=C/c4ccncc4)ncnc32)c1,1.21,0.66,0.02,0.73,2.57,2.7,4.72,2.18,4.42,2.35,13.7,4.97,28.1,1.36,4.72,1.62,4.75,-0.01,2.43,0.53
